The supplement of paper PMC11732987, “Enantioselective OTUD7B fragment discovery through chemoproteomics screening and high-throughput optimisation” (Communications Chemistry, 2025)

How the values were obtained:
Assay in all cases: log2 ratio of Biotin-Ahx-Ub-VS probe labelling (fragment/DMSO); higher = less target engagement (more negative = stronger competition), active = hit call of the paper (q ≤ 0.05, log2 ratio ≤ -1)
Conditions in all cases: compound concentration: 200 uM; treatment time: 3 h
USP19 = molecular target: T1, USP19 (UniProt O94966)
T1 sequence (whole entry): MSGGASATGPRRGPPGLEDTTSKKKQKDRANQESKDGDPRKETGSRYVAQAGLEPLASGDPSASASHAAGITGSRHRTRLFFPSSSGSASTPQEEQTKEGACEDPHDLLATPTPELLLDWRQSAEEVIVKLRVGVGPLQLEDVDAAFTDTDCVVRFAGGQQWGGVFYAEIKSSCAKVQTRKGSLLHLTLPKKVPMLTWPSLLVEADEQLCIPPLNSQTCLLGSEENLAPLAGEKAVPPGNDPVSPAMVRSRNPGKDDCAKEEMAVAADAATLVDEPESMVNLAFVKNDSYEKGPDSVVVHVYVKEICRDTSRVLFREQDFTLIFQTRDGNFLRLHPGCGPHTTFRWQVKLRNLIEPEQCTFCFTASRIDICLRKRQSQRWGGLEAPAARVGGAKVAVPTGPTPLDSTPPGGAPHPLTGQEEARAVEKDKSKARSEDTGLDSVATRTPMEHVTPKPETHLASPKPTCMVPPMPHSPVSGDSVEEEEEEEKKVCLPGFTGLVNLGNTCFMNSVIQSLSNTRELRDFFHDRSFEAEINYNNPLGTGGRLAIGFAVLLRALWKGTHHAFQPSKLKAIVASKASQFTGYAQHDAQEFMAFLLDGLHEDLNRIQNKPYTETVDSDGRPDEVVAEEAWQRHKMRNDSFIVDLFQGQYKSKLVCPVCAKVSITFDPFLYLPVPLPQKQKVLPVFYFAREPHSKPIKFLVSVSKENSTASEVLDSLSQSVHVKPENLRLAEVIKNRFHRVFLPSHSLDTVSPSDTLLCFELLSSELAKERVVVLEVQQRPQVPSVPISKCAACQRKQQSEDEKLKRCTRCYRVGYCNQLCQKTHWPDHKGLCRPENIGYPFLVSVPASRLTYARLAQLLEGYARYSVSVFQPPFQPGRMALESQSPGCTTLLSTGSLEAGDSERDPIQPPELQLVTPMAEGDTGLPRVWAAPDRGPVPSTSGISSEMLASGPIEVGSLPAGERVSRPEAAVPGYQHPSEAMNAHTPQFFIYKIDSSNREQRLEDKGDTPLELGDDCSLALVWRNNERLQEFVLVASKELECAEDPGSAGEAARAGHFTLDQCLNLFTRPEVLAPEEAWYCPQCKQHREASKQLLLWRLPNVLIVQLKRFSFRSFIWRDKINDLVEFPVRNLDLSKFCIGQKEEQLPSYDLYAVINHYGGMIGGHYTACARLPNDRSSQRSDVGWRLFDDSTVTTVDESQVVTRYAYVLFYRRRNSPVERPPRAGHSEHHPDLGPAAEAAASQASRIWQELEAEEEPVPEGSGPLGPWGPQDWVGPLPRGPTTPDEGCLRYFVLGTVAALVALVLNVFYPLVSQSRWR
How it was run: (§1)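 HEK293T lysate, 495 µg per sample in Tris/CHAPS/IGEPAL buffer with protease inhibitors, was treated in triplicate with fragment at 200 µM or vehicle for 3 h and then with Biotin-Ahx-Ub-VS at 0.5 µM final for 1 h. Labelled DUBs were NeutrAvidin-enriched, digested with LysC and trypsin, and run by diaPASEF LC-MS/MS. Spectronaut label-free quantities were global-median-normalised, and values are average log2 fragment/vehicle ratios by unpaired t-test on proteins with ≥2 unique peptides.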

USP22 = molecular target: T2, USP22 (UniProt Q9UPT9)
T2 sequence (whole entry): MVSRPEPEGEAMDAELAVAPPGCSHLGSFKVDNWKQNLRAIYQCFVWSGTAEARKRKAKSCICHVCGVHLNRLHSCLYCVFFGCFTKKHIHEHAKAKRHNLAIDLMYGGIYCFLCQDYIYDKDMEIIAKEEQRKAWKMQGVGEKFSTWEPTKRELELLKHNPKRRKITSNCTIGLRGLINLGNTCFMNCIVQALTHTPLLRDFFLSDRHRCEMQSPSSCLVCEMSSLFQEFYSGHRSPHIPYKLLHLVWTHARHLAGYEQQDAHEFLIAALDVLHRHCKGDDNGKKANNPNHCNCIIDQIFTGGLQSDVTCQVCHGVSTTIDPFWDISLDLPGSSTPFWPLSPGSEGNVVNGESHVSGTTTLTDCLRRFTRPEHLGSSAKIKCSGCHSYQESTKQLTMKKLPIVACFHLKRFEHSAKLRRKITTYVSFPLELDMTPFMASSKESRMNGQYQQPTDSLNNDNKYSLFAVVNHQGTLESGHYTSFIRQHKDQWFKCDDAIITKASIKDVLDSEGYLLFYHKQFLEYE
How it was run: as §1

USP24 = USP24 (UniProt Q9UPU5)
How it was run: as §1

USP25 = molecular target: T3, USP25 (UniProt Q9UHP3)
T3 sequence (whole entry): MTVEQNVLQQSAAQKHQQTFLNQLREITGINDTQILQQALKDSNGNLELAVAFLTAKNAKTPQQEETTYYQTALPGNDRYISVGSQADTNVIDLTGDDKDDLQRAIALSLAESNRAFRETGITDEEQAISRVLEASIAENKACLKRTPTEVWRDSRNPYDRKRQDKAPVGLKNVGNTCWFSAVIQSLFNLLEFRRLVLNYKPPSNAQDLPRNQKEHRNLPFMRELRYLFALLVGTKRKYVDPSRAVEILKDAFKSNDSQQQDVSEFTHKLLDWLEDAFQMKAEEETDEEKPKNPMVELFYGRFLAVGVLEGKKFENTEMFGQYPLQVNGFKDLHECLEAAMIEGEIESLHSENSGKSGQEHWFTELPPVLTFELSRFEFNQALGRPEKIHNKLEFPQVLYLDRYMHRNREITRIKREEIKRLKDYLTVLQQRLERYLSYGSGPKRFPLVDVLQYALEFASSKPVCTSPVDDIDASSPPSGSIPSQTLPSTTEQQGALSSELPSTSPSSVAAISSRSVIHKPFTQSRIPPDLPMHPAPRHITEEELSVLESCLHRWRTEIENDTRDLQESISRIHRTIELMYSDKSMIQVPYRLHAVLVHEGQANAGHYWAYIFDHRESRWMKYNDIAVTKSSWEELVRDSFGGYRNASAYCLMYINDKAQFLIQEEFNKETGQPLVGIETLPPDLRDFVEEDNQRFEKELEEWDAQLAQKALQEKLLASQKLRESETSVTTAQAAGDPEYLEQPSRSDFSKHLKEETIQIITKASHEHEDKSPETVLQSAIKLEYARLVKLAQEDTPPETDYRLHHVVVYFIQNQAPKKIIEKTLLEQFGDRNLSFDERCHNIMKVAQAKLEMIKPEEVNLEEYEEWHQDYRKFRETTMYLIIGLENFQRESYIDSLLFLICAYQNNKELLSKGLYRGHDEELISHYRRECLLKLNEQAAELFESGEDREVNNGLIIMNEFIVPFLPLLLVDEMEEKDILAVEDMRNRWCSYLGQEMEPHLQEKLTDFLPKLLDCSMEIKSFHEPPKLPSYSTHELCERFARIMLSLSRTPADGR
How it was run: as §1

USP28 = molecular target: T4, USP28 (UniProt Q96RU2)
T4 sequence (whole entry): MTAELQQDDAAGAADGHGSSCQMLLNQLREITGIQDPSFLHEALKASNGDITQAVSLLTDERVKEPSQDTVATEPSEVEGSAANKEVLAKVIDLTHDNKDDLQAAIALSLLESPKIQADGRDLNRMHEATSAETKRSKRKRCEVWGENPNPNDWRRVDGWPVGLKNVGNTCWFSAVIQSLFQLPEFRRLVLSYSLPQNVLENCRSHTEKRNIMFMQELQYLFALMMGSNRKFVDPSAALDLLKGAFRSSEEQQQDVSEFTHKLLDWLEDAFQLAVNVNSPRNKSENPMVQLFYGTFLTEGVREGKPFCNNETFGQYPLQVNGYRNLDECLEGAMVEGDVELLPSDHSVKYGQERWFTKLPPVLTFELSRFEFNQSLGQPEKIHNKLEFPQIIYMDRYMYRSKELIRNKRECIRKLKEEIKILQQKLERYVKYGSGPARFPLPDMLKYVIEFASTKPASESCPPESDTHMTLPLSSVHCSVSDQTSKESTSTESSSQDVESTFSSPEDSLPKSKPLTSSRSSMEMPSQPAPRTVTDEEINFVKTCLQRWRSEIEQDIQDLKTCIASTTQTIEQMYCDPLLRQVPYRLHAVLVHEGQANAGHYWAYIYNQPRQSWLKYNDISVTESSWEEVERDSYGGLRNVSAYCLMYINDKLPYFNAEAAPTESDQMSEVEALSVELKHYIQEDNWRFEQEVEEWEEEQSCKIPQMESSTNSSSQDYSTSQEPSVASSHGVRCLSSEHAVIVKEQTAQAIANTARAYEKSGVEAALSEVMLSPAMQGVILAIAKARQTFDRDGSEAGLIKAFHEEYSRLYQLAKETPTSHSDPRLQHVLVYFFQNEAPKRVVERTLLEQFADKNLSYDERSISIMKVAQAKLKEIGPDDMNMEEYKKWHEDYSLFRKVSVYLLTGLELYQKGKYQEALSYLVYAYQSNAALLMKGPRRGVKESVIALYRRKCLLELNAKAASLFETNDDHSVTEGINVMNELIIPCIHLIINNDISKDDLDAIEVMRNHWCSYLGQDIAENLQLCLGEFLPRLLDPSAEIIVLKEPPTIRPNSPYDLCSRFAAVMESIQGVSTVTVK
How it was run: as §1

Measured: log2 ratio of Biotin-Ahx-Ub-VS probe labelling

USP24, sequence (Q9UPU5 whole entry): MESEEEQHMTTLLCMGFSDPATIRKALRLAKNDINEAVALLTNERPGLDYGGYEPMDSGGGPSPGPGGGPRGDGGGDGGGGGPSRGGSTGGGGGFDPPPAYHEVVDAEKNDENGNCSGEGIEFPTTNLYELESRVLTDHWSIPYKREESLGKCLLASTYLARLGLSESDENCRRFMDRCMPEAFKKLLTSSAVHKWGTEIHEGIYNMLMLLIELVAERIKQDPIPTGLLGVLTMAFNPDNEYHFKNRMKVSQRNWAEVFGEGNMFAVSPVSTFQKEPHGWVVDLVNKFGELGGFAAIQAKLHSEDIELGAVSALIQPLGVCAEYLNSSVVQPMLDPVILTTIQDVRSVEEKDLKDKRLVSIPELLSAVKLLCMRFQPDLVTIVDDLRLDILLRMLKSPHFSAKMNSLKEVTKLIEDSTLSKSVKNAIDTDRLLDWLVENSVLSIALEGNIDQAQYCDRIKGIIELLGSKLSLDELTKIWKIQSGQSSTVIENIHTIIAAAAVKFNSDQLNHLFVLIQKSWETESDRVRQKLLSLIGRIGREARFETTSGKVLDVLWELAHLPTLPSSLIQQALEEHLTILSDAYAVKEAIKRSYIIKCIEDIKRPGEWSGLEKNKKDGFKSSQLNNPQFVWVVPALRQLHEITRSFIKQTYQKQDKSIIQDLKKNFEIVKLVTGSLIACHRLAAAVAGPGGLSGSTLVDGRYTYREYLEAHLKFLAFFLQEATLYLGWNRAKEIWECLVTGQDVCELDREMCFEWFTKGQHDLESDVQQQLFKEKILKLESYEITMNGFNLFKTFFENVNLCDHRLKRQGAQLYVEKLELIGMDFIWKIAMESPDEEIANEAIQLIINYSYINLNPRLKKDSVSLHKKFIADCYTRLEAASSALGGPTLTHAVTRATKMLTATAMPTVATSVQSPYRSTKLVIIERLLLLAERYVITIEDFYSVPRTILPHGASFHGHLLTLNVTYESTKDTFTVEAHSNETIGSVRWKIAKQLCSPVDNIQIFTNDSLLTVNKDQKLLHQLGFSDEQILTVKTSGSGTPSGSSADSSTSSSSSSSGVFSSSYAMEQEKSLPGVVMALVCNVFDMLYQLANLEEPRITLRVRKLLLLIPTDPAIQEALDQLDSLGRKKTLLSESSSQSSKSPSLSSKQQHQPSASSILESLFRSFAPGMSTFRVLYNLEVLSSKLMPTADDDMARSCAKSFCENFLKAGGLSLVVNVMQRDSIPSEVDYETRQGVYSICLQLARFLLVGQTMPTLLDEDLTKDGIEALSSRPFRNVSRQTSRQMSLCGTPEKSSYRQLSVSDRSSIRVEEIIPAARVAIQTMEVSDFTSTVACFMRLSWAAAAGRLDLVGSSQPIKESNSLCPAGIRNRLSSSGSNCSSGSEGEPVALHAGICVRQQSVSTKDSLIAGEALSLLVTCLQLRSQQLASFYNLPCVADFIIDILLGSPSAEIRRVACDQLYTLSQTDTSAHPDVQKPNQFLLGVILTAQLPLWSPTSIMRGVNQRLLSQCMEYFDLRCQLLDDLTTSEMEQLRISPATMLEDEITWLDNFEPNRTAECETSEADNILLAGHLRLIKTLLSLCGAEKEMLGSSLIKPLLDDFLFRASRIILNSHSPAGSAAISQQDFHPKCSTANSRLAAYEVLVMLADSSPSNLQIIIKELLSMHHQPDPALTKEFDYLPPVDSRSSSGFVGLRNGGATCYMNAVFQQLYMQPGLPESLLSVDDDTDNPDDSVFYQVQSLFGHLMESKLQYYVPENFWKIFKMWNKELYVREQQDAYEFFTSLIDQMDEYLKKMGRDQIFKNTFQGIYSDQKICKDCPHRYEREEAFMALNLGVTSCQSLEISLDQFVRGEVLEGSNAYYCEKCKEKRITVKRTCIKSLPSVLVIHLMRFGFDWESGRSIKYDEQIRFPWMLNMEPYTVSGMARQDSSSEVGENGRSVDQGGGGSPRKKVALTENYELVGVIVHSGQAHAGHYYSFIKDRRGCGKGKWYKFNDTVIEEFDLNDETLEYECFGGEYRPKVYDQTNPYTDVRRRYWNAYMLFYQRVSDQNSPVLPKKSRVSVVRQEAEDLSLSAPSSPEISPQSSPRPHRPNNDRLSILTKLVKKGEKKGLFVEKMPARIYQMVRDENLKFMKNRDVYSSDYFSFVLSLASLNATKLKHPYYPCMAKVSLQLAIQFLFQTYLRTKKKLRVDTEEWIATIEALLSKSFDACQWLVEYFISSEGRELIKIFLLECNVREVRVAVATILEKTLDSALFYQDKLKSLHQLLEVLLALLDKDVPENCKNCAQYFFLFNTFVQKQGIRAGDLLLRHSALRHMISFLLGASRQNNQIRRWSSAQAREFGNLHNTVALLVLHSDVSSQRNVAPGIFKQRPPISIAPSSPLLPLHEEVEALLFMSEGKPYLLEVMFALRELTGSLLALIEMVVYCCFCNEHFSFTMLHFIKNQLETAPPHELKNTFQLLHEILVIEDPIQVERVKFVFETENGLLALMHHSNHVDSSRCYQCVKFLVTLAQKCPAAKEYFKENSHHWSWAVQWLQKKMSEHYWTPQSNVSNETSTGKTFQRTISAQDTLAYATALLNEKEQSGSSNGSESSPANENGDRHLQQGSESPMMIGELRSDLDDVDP

Cc1nc(CNC(=O)CCl)c2ccccn12.Cl
inactive: USP19 -0.106 | USP22 0.0129 | USP24 -0.108 | USP25 -0.0552 | USP28 -0.23
